Assay results from PubChem BioAssay (NCATS).
Results filed as inconclusive are left out. A call without a number means that no potency is given here. Values without a mark were called inactive. The source made the active and inactive calls. Calls come from the whole dose curve; as a rule, active = well fitted curve in the direction sought with a large enough effect; inconclusive = small, poorly fitted or top-dose-only effect, or another doubt; inactive = no such curve, though single readings can be large; an effect the other way counts as inactive or inconclusive. Square brackets hold non-standard residues; d marks the D form. Peptide text beside a SMILES is read from it. Ala(indol-2-yl) = N[C@@H](Cc1cc2ccccc2[nH]1)C(=O)O; Aib = CC(C)(N)C(=O)O

How the values were obtained:
[1] = target: Cellular tumor antigen p53 (Homo sapiens) (UniProt P04637); experiment: Primary qHTS for small molecule compounds that upregulate eGFP-tagged delta133p53alpha (in N-terminal) cells. (AID 2060322); settings: NCI-H358 eGFP-delta133p53alpha fluorescence, 24 h; activation: hits give high values; note: nearly all actives have a fitted effect of over 75% in size; note: potency is the fitted concentration of half-maximal effect;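 for activation: cells pre-induced with doxycycline then dosed without doxycycline; series mostly up to about 56 µM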
Cellular tumor antigen p53 (Homo sapiens), sequence (P04637 whole entry, looked up): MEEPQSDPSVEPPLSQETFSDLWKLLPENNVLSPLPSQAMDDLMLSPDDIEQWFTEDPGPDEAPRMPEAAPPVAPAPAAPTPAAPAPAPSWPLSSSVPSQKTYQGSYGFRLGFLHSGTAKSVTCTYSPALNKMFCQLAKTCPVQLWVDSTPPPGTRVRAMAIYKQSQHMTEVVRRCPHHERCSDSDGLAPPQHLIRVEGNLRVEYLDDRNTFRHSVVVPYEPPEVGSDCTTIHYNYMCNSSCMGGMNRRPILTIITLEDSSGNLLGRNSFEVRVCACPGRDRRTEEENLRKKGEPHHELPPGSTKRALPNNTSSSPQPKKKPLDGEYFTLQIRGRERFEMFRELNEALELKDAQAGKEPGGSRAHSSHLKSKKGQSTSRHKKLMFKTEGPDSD
Summary of the method: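 NCI-H358 cells pre-induced 24 h with 10 ng/ml doxycycline for eGFP-delta133p53alpha, plated dox-free and exposed 24 h at 37C to titrated compounds. Fixed, Hoechst-stained; gated GFP peak intensity by laser scanning cytometry, normalized to DMSO (0%) and 57.5 uM 5-azacytidine (100%).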

[2] = target: Aldehyde dehydrogenase, mitochondrial (Homo sapiens) (UniProt P05091); experiment: qHTS for Inhibitors of the Aldehyde Dehydrogenase Family (ALDH2) Primary screen (AID 2061308); note: nearly all actives have a fitted effect of over 55% in size
[3] = target: Retinaldehyde dehydrogenase 3 (Homo sapiens) (UniProt P47895); experiment: qHTS for Inhibitors of the Aldehyde Dehydrogenase Family (ALDH1A3) Primary screen (AID 2061315)

Structure (SMILES) | activation [1] | Potency [2] | Potency [3] | Potency [1] | activity change, negative = inhibition [2] | activity change, negative = inhibition [3]
C[C@@]1(CO)[C@H](O)CC[C@@]2(C)[C@H]1CC[C@H]1C[C@@H]3C[C@@]12CC[C@]3(O)CO | -3.82% | inactive | inactive |  |  | 
CC(=O)OC[C@]12C[C@H](O)C(C)=C[C@H]1O[C@@H]1[C@H](O)[C@@H](O)[C@@]2(C)[C@]12CO2 |  | inactive | inactive | 6.59 µM (active) |  | 
C/C1=C/[C@@H](C)C/C=C/[C@H]2[C@@H]3O[C@]3(C)[C@@H](C)[C@H]3[C@H](Cc4c[nH]c5ccccc45)NC(=O)[C@]32C(=O)/C=C\C(=O)[C@@H]1O |  | inactive | inactive | 11.7 µM (active) |  | 
C[C@]12CC[C@H](O)C[C@@H]1CC[C@@H]1[C@@H]2CC[C@]2(C)C(=O)CC[C@@H]12 | 6.33% | inactive | inactive |  |  | 
CC(=O)OC[C@]12C[C@H](OC(C)=O)C(C)=C[C@H]1O[C@@H]1[C@H](O)[C@@H](O)[C@@]2(C)[C@]12CO2 |  | inactive | inactive | 0.467 µM (active) |  | 
O=C(N[C@H]1N=C(c2ccccc2F)c2cccc3c2N(CC3)C1=O)c1cc2ccccc2[nH]1 | 6.33% | inactive | inactive |  |  | 
CC(C)(NC(=O)[C@@H](N)Cc1ccc(O)cc1)C(=O)N[C@@H](Cc1cc2ccccc2[nH]1)C(=O)N[C@@H](Cc1ccccc1)C(=O)O (H-Y[Aib][Ala(indol-2-yl)]F-OH) | 7% |  |  |  | -1.78% [at 11.2 µM] | -10.2% [at 11.2 µM]
N#CC(O[C@@H]1O[C@H](CO)[C@@H](O)[C@H](O)[C@H]1O)c1ccccc1 (stereo not given in full) | 13% | inactive | inactive |  |  | 
CN1C(=O)C(Cc2ccc3ccccc3c2)N=C(c2ccc(O)cc2)c2cc(Cl)ccc21 (stereo not given) | 10.3% | inactive | inactive |  |  | 
COCC(C(=O)OC1CC2CCC(C1)N2C)c1ccccc1 (stereo not given) | 4.33% | inactive | inactive |  |  | 
CCCCCCC1C(=O)O[C@H](C)[C@H](NC(=O)c2cccc(NC=O)c2O)C(=O)O[C@@H](C)[C@@H]1OC(=O)CC(C)C (stereo not given in full) | -5.67% | inactive | inactive |  |  | 
C=C1C2(C)CC3C(C)(O)C4=CC(=O)OC(C)(C)C4=CCC3(C)C13C(=O)OC(C)C3(O)C2=O (stereo not given) | -0.763% | inactive | inactive |  |  | 
CC1=C[C@H]2O[C@@H]3C[C@H]4OC(=O)/C=C/C=C/C(=O)OCC/C(C)=C/C(=O)OC[C@@]2(CC1)[C@]4(C)[C@]31CO1 |  | inactive | inactive | 0.0165 µM (active) |  | 
CCC(C)(C#N)O[C@@H]1O[C@H](CO)[C@@H](O)[C@H](O)[C@H]1O (stereo not given in full) | 16.8% | inactive | inactive |  |  | 
C[C@]12CC[C@H](O)CC1=CC[C@@H]1C2CC[C@]2(C)[C@@H](C3=CC(=O)OC3)CC[C@]12O (stereo not given in full) | 2.29% | inactive | inactive |  |  | 
